Assay [1] addresses Cytochrome P450 1A2 (Homo sapiens) (UniProt P05177). Briefly: p450-cyp1a2 (AID 410; calls by dose curve; further: potency means the concentration at half of the fitted maximal effect). The essentials:
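Read-out is luminescence from luciferin produced by CYP1A2 demethylation of Luciferin-ME (100uM, at Km). Detection reagent stopped the 60 min NADPH-dependent reaction; signals were normalized to 57 uM furafylline.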

The target in assay [2] is Mitogen-activated protein kinase 10 (Mus musculus) (UniProt Q61831). The assay is described as follows: JNK3 AlphaScreen Assay (AID 530; active means well fitted curve in either direction with a large enough effect, not every such curve was filed as active;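 further: kinase came from lysate of stimulated human HepG2 cells; signal reports phosphorylation of biotinylated GST-cJun 1-79 at Ser73 with 10 µM ATP; series mostly up to about 57 µM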). The essentials:
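Biotinylated GST-cJun(1-79) served as substrate for JNK3 in HepG2 lysates stimulated with IL-1beta and TNF-alpha. ATP was 10 uM final, pH 7.6. Ser73 phosphorylation was quantified by AlphaScreen (680 nm excitation).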
In general terms: Bead proximity is the source of the signal in Alpha formats.

The target in assay [3] is 3',5'-cyclic-AMP phosphodiesterase 4B (Homo sapiens) (UniProt Q07343). Briefly: qHTS Assay for Inhibitors of PDE-IV (AID 607; active means well fitted activation curve with a large enough effect in the main read-out, with a control signal flat, not every such curve was filed as active). The essentials:
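Cell-based read-out of cAMP via a modified cyclic nucleotide-gated channel and membrane potential dye (535/590 nm) in HEK293 cells expressing PDE4 endogenously. Compounds tested up to 22.9 uM final; 100 uM RO 20-1724 reference.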
In general terms: Quantitative high-throughput screening tests each substance at several concentrations.

Assay [4] addresses Cytochrome P450 2C9 (Homo sapiens) (UniProt P11712). The assay is described as follows: qHTS Assay for Inhibitors and Substrates of Cytochrome P450 2C9 (AID 883). Further: nearly all actives have a fitted effect of over 60% in size. Further: potency means the concentration at half of the fitted maximal effect. A digest of the protocol: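 A luminogenic readout tracked human CYP2C9 (10nM) converting deoxyluciferin (100uM, at KM) in 25mM KPO4 during 60 min at 37C with regenerated NADPH. Values normalized to 57uM sulphaphenazole as complete inhibition.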

Assay [5] deals with Cytochrome P450 3A4 (Homo sapiens) (UniProt P08684). The assay is described as follows: qHTS Assay for Inhibitors and Substrates of Cytochrome P450 3A4 (AID 884). Further: potency means the concentration at half of the fitted maximal effect; nearly all actives have a fitted effect of over 50% in size. A digest of the protocol:
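Luminescent readout of luciferin produced by CYP3A4 (20 nM) dealkylation of Luciferin-PPXE, 25 uM (its KM). NADPH-driven reaction ran 60 min at RT after 10 min compound preincubation; data scaled to 57 uM ketoconazole as 100% inhibition.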

For assay [6] the target is unchanged. Briefly: qHTS Assay for Activators of Cytochrome P450 3A4 (AID 885). Further: nearly all actives have a fitted effect of over 65% in size. The essentials:
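Luminescent readout of luciferin formed from 25 uM Luciferin-PPXE (KM level) by 20 nM CYP3A4 in 200 mM KPO4, with 60 min NADPH-driven reaction at room temperature after 10 min compound exposure. Ketoconazole (57 uM) defined 100% inhibition.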

The target in assay [7] is Cytochrome P450 2C19 (Homo sapiens) (UniProt P33261). The assay is described as follows: qHTS Assay for Inhibitors and Substrates of Cytochrome P450 2C19 (AID 899). Further: nearly all actives have a fitted effect of over 60% in size. Further: potency means the concentration at half of the fitted maximal effect. The essentials: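 NADPH-dependent conversion of Luciferin-H EGE (10uM, at KM) by 5nM enzyme in 50mM KPO4, 60 min at 37C following 10 min compound preincubation. Stopped with luciferin detection buffer; luminescence read after 20 min.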
Chain of Cytochrome P450 2C19 (Homo sapiens) (P33261 whole entry, looked up): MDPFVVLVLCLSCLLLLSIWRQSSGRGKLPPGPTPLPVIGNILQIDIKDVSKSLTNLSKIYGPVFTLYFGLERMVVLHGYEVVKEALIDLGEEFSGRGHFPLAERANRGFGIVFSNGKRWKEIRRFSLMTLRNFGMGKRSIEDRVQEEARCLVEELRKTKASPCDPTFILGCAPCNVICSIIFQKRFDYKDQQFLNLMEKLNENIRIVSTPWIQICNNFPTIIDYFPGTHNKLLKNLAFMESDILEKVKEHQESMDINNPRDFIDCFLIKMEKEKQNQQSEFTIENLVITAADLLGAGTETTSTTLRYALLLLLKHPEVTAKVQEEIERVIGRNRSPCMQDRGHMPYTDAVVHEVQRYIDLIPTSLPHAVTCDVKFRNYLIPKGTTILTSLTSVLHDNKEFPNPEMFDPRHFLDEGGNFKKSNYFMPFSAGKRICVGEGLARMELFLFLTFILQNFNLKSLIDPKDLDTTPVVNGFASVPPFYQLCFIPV

Assay [8] has as its target Cytochrome P450 2D6 (Homo sapiens) (UniProt P10635). Briefly: qHTS Assay for Inhibitors and Substrates of Cytochrome P450 2D6 (AID 891). Further: nearly all actives have a fitted effect of over 60% in size. Further: potency means the concentration at half of the fitted maximal effect. The essentials: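 Luminescent read-out of luciferin formed by 5 nM human CYP2D6 demethylating 30 uM Luciferin-ME EGE (Km level) over 60 min at room temperature after NADPH regeneration addition. Data normalized to full inhibition by 1.43 uM quinidine.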

Inconclusive results are not listed. Activity calls are given as the source filed them. Unless noted, the call rests on the fitted dose curve; in most records, active means well fitted curve in the direction sought with a large enough effect; inconclusive means small, poorly fitted or top-dose-only effect, or another doubt; inactive means no such curve, though single readings can be large; an effect the other way counts as inactive or inconclusive.

Chain of Cytochrome P450 2C9 (Homo sapiens) (P11712 whole entry, looked up): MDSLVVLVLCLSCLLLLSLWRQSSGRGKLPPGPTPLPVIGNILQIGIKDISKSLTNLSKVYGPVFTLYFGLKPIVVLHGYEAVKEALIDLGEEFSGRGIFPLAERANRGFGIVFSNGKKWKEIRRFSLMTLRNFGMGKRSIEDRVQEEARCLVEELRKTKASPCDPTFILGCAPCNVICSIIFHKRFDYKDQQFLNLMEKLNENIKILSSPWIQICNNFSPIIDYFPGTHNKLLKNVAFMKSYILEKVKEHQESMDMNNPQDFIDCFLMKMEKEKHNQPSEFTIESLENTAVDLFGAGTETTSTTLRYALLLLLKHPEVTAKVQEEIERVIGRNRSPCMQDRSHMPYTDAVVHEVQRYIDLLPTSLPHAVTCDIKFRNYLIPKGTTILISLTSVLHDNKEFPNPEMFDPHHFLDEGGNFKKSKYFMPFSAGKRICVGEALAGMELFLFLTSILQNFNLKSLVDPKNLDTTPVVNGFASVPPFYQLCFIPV
Chain of Cytochrome P450 1A2 (Homo sapiens) (P05177 whole entry, looked up): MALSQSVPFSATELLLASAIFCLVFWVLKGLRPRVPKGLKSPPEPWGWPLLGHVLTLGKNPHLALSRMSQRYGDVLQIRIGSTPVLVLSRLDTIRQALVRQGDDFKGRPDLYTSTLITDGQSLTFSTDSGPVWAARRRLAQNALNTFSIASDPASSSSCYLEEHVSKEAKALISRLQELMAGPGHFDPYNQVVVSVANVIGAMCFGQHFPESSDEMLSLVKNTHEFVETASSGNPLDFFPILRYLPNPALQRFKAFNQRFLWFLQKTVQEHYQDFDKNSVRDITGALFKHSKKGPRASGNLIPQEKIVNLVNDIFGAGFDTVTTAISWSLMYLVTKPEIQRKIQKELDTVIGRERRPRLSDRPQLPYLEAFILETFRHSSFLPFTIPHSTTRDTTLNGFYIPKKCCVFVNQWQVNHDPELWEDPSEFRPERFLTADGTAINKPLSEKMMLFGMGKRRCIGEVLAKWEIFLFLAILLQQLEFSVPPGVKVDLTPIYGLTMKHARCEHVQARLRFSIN
Chain of 3',5'-cyclic-AMP phosphodiesterase 4B (Homo sapiens) (Q07343 whole entry, looked up): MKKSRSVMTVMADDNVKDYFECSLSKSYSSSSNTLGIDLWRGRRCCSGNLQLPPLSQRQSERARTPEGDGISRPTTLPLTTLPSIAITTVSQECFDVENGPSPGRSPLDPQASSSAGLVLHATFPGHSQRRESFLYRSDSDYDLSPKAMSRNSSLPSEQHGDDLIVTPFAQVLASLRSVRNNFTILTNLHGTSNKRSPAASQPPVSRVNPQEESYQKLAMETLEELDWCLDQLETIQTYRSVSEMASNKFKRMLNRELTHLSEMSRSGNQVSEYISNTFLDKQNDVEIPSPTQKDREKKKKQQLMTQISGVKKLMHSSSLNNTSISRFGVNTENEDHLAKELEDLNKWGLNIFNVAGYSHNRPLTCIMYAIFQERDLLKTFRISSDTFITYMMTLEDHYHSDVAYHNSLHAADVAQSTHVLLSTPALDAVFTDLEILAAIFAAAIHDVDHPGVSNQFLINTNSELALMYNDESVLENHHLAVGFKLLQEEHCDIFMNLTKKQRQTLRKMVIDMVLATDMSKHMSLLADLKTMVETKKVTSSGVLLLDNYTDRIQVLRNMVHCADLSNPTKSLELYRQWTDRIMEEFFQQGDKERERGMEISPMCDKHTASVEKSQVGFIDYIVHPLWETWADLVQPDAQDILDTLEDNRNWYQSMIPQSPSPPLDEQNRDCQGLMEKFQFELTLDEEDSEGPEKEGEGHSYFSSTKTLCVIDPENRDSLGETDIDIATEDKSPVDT
Chain of Cytochrome P450 3A4 (Homo sapiens) (P08684 whole entry, looked up): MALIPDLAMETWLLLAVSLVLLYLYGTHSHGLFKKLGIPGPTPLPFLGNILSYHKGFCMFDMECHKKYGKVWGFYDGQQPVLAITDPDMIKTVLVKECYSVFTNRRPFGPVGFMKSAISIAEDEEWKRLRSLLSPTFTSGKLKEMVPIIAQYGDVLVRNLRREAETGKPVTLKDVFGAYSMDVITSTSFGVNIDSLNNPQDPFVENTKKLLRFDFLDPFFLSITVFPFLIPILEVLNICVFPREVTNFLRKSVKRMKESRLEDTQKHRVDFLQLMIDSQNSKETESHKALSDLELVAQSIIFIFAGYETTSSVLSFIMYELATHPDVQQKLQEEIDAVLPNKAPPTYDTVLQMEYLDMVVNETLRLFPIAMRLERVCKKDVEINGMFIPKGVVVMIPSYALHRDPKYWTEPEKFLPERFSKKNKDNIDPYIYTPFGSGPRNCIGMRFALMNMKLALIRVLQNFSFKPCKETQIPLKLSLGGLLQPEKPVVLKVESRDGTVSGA
Chain of Cytochrome P450 2D6 (Homo sapiens) (P10635 whole entry, looked up): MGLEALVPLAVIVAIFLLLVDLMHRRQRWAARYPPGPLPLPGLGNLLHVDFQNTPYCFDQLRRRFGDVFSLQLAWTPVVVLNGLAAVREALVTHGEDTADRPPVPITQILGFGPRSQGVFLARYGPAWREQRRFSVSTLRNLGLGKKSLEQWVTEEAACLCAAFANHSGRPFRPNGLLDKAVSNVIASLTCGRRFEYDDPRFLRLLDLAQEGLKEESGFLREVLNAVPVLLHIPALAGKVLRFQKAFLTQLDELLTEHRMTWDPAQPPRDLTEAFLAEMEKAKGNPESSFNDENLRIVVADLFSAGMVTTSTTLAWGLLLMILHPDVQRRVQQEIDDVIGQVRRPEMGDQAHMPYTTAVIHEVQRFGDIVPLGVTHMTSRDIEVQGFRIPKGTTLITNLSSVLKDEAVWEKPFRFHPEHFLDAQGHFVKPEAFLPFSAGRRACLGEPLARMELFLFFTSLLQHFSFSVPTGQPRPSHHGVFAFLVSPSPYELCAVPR

Consider `COC(=O)[C@@]1(Cc2ccc(F)cc2)[C@H]2c3cc(C(=O)N4CCCC4)n(Cc4cccc5ccccc45)c3C[C@H]2CN1C(=O)c1ccccc1`, for which the Potency in assay [1] is 15.8 µM (active); in assay [4] it was 1.58 µM (active); in assay [5], 2 µM (active). The Potency entry in assay [2], in assay [3] and in assay [6] was “inactive” in each case.

With `COC(=O)[C@@]1(Cc2ccc(F)cc2)[C@H]2c3cc(C(=O)N4CCCC4)n(Cc4ccccc4)c3C[C@H]2CN1C(=O)c1ccccc1`, the Potency in assay [1] is 20 µM (active); in assay [4], 3.98 µM (active). Further, the Potency entry in assay [2], in assay [3] and in assay [6] was “inactive” in each case.

Consider `COC(=O)[C@@]1(Cc2ccc(F)cc2)[C@H]2c3cc(C(=O)N4CCCC4)n(CCN4CNCC4=O)c3C[C@H]2CN1C(=O)c1ccccc1`, for which the Potency is 15.8 µM (active) in assay [1], 7.94 µM (active) in assay [4] and 2 µM (active) in assay [5]. For the same molecule, the Potency result in assay [2], in assay [3] and in assay [6] was “inactive” throughout.

`COC(=O)[C@@]1(Cc2ccccc2)[C@H]2c3cc(C(=O)N4CCCC4)n(Cc4ccsc4Br)c3C[C@H]2CN1C(=O)c1ccccc1`: the Potency entry in assay [1], in assay [2], in assay [3] and in assay [6] was “inactive” each time. For the same molecule, the Potency in assay [4] was 2 µM (active); in assay [5], 3.98 µM (active); in assay [7] it was 2.51 µM (active).

For `NCCC[C@@H](CC(=O)N[C@@H]1CCNC[C@H]1C(=O)N[C@H](CC(=O)N[C@@H](CCC(=O)O)CC(=O)O)Cc1ccccc1)NC(=O)C[C@H](CO)NC(=O)[C@@H]1CCCC[C@H]1N`, the Potency result in assay [1], in assay [2], in assay [3], in assay [4] and in assay [8] was “inactive” throughout.

As for `C[C@@H](C(=O)NCCc1c[nH]c2ccccc12)[C@@H]1C[C@@]1(C)[C@@H](NC(=O)OCc1ccccc1)c1ccccc1`, the Potency in assay [1] is 12.6 µM (active); in assay [4], 2.51 µM (active); in assay [5], 3.16 µM (active); in assay [7] it was 0.794 µM (active). The Potency entry in assay [2], in assay [3] and in assay [6] was “inactive” in each case.

For `COC(=O)[C@@]1(Cc2ccc(OC)cc2)[C@H]2c3cc(C(=O)N(C)C)[nH]c3C[C@H]2CN1C(=O)c1ccccc1`, the Potency is 20 µM (active) in assay [1], 3.98 µM (active) in assay [4], 1.58 µM (active) in assay [5] and 5.01 µM (active) in assay [7]. The Potency result in assay [2], in assay [3] and in assay [6] was “inactive” throughout.

Regarding `COC(=O)[C@@]1(Cc2ccc(F)cc2)[C@H]2c3cc(C(=O)N4CCCC4)n(Cc4ccc(C)o4)c3C[C@H]2CN1C(=O)c1ccccc1`, the Potency in assay [1] is 10 µM (active); in assay [4] it was 3.98 µM (active); in assay [5] it was 3.16 µM (active); in assay [7], 5.01 µM (active). In addition, the Potency entry in assay [2], in assay [3] and in assay [6] was “inactive” each time.

As to `COC(=O)[C@@]1(Cc2ccc(F)cc2)[C@H]2c3cc(C(=O)N4CCCC4)n(CCCNc4ncc(C(F)(F)F)cc4Cl)c3C[C@H]2CN1C(=O)c1ccccc1`, the Potency entry in assay [1], in assay [2], in assay [3] and in assay [6] was “inactive” in each case. Besides, the Potency is 3.16 µM (active) in assay [4] and 2.51 µM (active) in assay [5].

On to `Cc1cc(C(=O)N[C@H](c2ccccc2)[C@@]2(C)C[C@@H]2[C@@H](C)C(=O)Nc2ccc3ccccc3c2)n(C)n1`, for which the Potency was 20 µM (active) in assay [1], 7.94 µM (active) in assay [4], 0.794 µM (active) in assay [5] and 0.0398 µM (active) in assay [8]. In addition, the Potency result in assay [2], in assay [3] and in assay [6] was “inactive” each time.

With `COC(=O)[C@@]1(Cc2ccc(F)cc2)[C@H]2c3cc(C(=O)N4CCCC4)n(Cc4ccccn4)c3C[C@H]2CN1C(=O)c1ccccc1`, the Potency in assay [1] was 20 µM (active); in assay [4] it was 2 µM (active). Further, the Potency result in assay [2], in assay [3] and in assay [6] was “inactive” in each case.

For `COC(=O)[C@@H]1C[C@H]1[C@@H](NC(=O)OCc1ccccc1)c1ccccc1`, the Potency is 0.2 µM (active) in assay [1], 20 µM (active) in assay [4] and 2.51 µM (active) in assay [7]. The Potency entry in assay [2] and in assay [3] was “inactive” each time.

Regarding `CCCCCCN(C(=O)CCCCCN1C(=O)NC(c2ccc(-c3ccccc3)cc2)C(C(=O)OCc2ccccc2)=C1C)C(C(=O)NCCCC)c1ccc(OCC(=O)OC)c(C(=O)OC)c1` (centres undefined), the Potency in assay [1] is 12.6 µM (active); in assay [4], 0.158 µM (active). Moreover, the Potency entry in assay [2], in assay [3], in assay [8] and in assay [7] was “inactive” in each case.

For the molecule `COC(=O)[C@@]1(Cc2ccccc2)[C@H]2c3cc(C(=O)N4CCCC4)n(Cc4cccc5ccccc45)c3C[C@H]2CN1C(=O)c1ccccc1`, the Potency in assay [1] was 15.8 µM (active); in assay [4], 0.251 µM (active); in assay [5], 1.58 µM (active); in assay [7], 2.51 µM (active). In addition, the Potency entry in assay [2], in assay [3] and in assay [6] was “inactive” each time.

Take `COC(=O)[C@@]1(Cc2ccccc2)[C@H]2c3cc(C(=O)N4CCCC4)n(Cc4ccc(C(F)(F)F)nc4)c3C[C@H]2CN1C(=O)c1ccccc1`: the Potency entry in assay [1], in assay [2], in assay [3] and in assay [6] was “inactive” each time. In addition, the Potency in assay [4] is 5.01 µM (active); in assay [5], 3.16 µM (active).

Turning to `COC(=O)[C@@H]1C[C@H]1[C@@H](NC(=O)Oc1ccc(F)cc1)c1ccccc1`, the Potency is 3.16 µM (active) in assay [1] and 3.98 µM (active) in assay [4]. In addition, the Potency result in assay [2], in assay [3] and in assay [6] was “inactive” in each case.

For `CC(=O)N[C@@H](c1ccccc1)[C@]1(C)C[C@H]1[C@@H](C)C(=O)Nc1ccc2ccccc2c1`, the Potency is 12.6 µM (active) in assay [1], 6.31 µM (active) in assay [4], 7.94 µM (active) in assay [5] and 0.398 µM (active) in assay [7]. In addition, the Potency result in assay [2], in assay [3] and in assay [6] was “inactive” in each case.

For `CC1=C(\C=C/C(C)=C/C=C\C(C)=C\CO)C(C)(C)CCC1`, the Potency result in assay [1], in assay [2], in assay [3], in assay [4], in assay [8] and in assay [7] was “inactive” each time.

In the case of `O=C(Nc1ccc2ccccc2c1)[C@H]1C[C@@H]1[C@H](NP(=O)(c1ccccc1)c1ccccc1)c1ccccc1`, the Potency in assay [1] was 10 µM (active); in assay [4] it was 3.16 µM (active); in assay [5], 2.51 µM (active); in assay [7] it was 3.16 µM (active). For the same molecule, the Potency entry in assay [2], in assay [3] and in assay [6] was “inactive” throughout.

For the molecule `COC(=O)[C@@]1(Cc2ccccc2)[C@H]2c3cc(C(=O)N4CCCC4)n(Cc4cc(F)cc5c4OCOC5)c3C[C@H]2CN1C(=O)c1ccccc1`, the Potency entry in assay [1], in assay [2], in assay [3] and in assay [6] was “inactive” each time. Moreover, the Potency was 0.316 µM (active) in assay [4], 3.98 µM (active) in assay [5] and 0.251 µM (active) in assay [7].

For the molecule `Nc1ccccc1C#Cc1ccccc1`, the Potency was 0.501 µM (active) in assay [1] and 7.94 µM (active) in assay [4]. Moreover, the Potency result in assay [2], in assay [3] and in assay [6] was “inactive” throughout.

On to `O=C(NCCc1c[nH]c2ccccc12)[C@H]1C[C@@H]1[C@H](NP(=O)(c1ccccc1)c1ccccc1)c1ccccc1`, for which the Potency in assay [1] was 12.6 µM (active); in assay [4] it was 2 µM (active); in assay [5], 1.58 µM (active); in assay [7], 1.26 µM (active). For the same molecule, the Potency result in assay [2], in assay [3] and in assay [6] was “inactive” each time.

As to `C[C@@H](C(=O)NCCc1c[nH]c2ccccc12)[C@H]1C[C@]1(C)[C@H](NC(=O)OCc1ccccc1)c1ccccc1`, the Potency in assay [1] was 15.8 µM (active); in assay [4], 0.631 µM (active); in assay [5], 1.58 µM (active); in assay [8], 2 µM (active); in assay [7], 2.51 µM (active). The Potency entry in assay [2], in assay [3] and in assay [6] was “inactive” throughout.

(Values after PubChem BioAssay (NCATS).)
